Results as given in PubChem BioAssay (Tox21).
Records with an inconclusive call do not appear. Calls of active or inactive are those of the source. Unless noted, calls follow the shape of the dose curve; as a rule, active = well fitted curve in the direction sought with a large enough effect in the repeat runs; inconclusive = weak or mixed curves; inactive = no such curve, though single readings can be large; an effect the other way counts as inactive or inconclusive.

Key:
[1] = molecular target: Thyrotropin-releasing hormone receptor (Homo sapiens) (UniProt P34981); experiment: qHTS assay to identify small molecule agonists of the thyrotropin-releasing hormone receptor (TRHR) signaling pathway (AID 1346891; calls by dose curve;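 also: HEK293 cells expressing TRHR with calcium dye readout; series mostly up to about 58 µM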)
Sequence of Thyrotropin-releasing hormone receptor (Homo sapiens) (P34981 whole entry, looked up): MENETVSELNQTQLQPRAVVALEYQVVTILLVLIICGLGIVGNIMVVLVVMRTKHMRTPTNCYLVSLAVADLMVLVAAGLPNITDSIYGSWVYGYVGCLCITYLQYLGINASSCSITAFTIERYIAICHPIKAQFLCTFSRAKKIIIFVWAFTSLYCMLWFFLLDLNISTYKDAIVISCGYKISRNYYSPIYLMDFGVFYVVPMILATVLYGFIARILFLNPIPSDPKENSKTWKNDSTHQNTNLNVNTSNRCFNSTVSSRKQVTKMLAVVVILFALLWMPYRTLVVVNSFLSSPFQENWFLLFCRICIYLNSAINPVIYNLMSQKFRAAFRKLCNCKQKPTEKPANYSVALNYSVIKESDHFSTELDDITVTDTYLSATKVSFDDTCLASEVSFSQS
Method in brief: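 Overnight-plated (18 h, 37 °C, 5% CO2) TRHR-Hek293 cells; 2 h calcium dye at 37 °C; compound in DMSO; 3-min kinetic fluorescence read.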

[2] = Human pregnane X receptor (PXR) small molecule agonists, qHTS cell viability counter screen (AID 1346977); also: nearly all actives have a fitted effect of over 50% in size
Method in brief: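 After a 5hr pre-incubation, PXR-Luc HepG2 cells received compounds plus positive control in DMSO and were kept 24hr at 37C. Cell viability was quantified by fluorescence from CellTiter-Fluor added for the final hour.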

[3] = Caspase-3/7 induction in HepG2 cells by small molecules, qHTS assay (AID 1346978); also: nearly all actives have a fitted effect of over 15% in size
Method in brief: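 Wild-type HepG2 cells (2,000/well) were settled 5 h at 37 C, 5% CO2, then exposed to compounds in DMSO for 17 h. Caspase-3/7 activity was read by luminescence 30 min after adding Caspase-Glo 3/7 reagent at room temperature.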

[4] = Caspase-3/7 induction in CHO-K1 cells by small molecules, qHTS cell viability counter screen (AID 1346979); also: nearly all actives have a fitted effect of over 35% in size
Method in brief: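 Multiplexed with Caspase-Glo 3/7 in CHO-K1 cells, this counter screen added CellTiter-Fluor after 16hr of compound exposure and recorded fluorescence 1hr later.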

[5] = Caspase-3/7 induction in CHO-K1 cells by small molecules, qHTS assay (AID 1346980); also: nearly all actives have a fitted effect of over 15% in size
Method in brief: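 Wild-type cells were seeded at 1,500 per well and settled 5 hr at 37 C, 5% CO2, then exposed to DMSO-dissolved compounds for 17 hr. Caspase-Glo 3/7 reagent was added, and luminescence was read after 30min at room temperature.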

[6] = Caspase-3/7 induction in HepG2 cells by small molecules, qHTS cell viability counter screen (AID 1346981); also: series mostly up to about 92 µM; nearly all actives have a fitted effect of over 30% in size
Method in brief: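 Counter screen for cytotoxicity: HepG2 exposed 16 hr to compounds, then CellTiter-Fluor viability signal (fluorescence, 1 hr reagent incubation).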

[7] = molecular target: Nuclear receptor subfamily 1 group I member 2 (Homo sapiens) (UniProt O75469); experiment: Human pregnane X receptor (PXR) small molecule agonists, qHTS assay (AID 1346982); also: nearly all actives have a fitted effect of over 35% in size; also: potency is read from the fitted curve at half-maximal effect
Sequence of Nuclear receptor subfamily 1 group I member 2 (Homo sapiens) (O75469 whole entry, looked up): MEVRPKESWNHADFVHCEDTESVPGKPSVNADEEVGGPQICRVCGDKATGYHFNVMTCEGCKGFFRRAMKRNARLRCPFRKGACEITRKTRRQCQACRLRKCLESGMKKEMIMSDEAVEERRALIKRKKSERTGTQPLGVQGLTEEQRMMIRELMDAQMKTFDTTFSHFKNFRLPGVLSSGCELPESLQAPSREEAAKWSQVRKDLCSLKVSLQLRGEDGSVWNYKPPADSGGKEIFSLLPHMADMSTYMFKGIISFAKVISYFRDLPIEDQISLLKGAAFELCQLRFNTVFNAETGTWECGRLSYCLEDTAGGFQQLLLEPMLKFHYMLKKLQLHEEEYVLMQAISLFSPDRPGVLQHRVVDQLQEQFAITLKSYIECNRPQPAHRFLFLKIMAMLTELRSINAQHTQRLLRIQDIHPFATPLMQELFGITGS
Method in brief: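 Luminescence (ONE-Glo, 30 min RT) after 24 hr compound exposure of PXR-Luc HepG2 cells; cells rested 5 hr post-plating in 5% charcoal-stripped FBS medium.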

[8] = molecular target: Acetylcholinesterase (Homo sapiens) (UniProt P22303); experiment: Acetylcholinesterase (AChE) small molecule antagonists: colormetric cell-based qHTS assay (AID 1347395; calls by dose curve; also: nearly all actives have a fitted effect of over 30% in size; also: potency is read from the fitted curve at half-maximal effect)
Sequence of Acetylcholinesterase (Homo sapiens) (P22303 whole entry, looked up): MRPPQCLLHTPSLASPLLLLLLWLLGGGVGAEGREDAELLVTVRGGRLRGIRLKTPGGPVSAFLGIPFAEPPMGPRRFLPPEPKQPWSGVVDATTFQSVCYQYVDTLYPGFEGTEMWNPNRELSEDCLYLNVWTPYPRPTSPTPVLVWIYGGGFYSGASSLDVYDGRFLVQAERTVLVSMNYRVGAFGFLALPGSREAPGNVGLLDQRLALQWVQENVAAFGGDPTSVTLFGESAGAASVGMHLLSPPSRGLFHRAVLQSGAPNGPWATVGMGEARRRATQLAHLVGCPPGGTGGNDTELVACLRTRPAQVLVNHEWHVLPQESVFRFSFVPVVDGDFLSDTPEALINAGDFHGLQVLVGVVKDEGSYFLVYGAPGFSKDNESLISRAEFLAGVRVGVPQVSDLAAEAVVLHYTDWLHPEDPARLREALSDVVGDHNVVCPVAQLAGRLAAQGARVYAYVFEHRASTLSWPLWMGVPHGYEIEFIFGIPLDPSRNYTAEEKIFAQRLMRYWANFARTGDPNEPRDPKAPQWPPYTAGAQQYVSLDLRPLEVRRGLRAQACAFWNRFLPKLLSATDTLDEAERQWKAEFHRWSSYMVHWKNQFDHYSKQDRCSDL
Method in brief: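 In this cell-based qHTS, attached SH-SY5Y cells were treated with test chemicals for 30 min, after which acetylthiocholine hydrolysis was followed by DTNB colour development over 90 min at 37 C.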

[9] = molecular target: Nuclear receptor subfamily 1 group I member 2 (Rattus norvegicus) (UniProt Q9R1A7); experiment: Rat pregnane X receptor (rPXR) activation by small molecules, qHTS assay (AID 1346983); conditions: rPXR luciferase reporter cells, One-Glo luminescence, 24 h; stronger effect = higher value; also: nearly all actives have a fitted effect of over 20% in size
Sequence of Nuclear receptor subfamily 1 group I member 2 (Rattus norvegicus) (Q9R1A7 whole entry, looked up): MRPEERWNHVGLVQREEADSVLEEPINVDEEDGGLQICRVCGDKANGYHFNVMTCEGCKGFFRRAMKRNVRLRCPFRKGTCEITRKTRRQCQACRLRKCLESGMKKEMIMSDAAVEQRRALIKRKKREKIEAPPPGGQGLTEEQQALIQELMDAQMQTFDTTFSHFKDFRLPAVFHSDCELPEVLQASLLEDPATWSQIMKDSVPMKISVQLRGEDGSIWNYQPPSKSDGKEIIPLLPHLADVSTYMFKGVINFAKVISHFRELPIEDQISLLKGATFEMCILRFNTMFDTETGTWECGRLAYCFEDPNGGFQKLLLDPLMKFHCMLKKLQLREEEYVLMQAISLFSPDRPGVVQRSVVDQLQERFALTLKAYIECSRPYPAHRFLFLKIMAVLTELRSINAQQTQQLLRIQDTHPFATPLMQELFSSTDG
Method in brief: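 Cell-based rPXR luciferase reporter assay, 2,000 cells per well, rested 5hr at 37 C before compound addition in DMSO, then 24 hr at 37 C. One-Glo reagent was added and luminescence read after 30 min at room temperature.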

[10] = molecular target: Nuclear receptor subfamily 1 group I member 2 (Homo sapiens) (UniProt O75469); experiment: CYP3A4 induction through human pregnane X receptor (PXR) by small molecules, qHTS assay (AID 1346984); also: nearly all actives have a fitted effect of over 40% in size
Method in brief: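 DPX-2 reporter cells; 24h cpd, 37C; Luciferin-IPA 3uM final x3h; One-Glo 30 min RT; lumi read.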
% is scaled to controls: 0 for no effect and ±100 for the full control effect.

CC(=O)CN(CC(C)=O)N=O
inactive: outcome [1] | Potency [2] | outcome [3] | Potency [4] | outcome [5] | Potency [6] | Potency [7] | Potency [8]

BrCCc1ccccc1
inactive: outcome [1] | Potency [2] | outcome [3] | Potency [4] | outcome [5] | Potency [6] | Potency [7] | Potency [8]

BrCC1CO1 (stereo not drawn)
inactive: outcome [1] | Potency [2] | outcome [3] | Potency [4] | outcome [5] | Potency [6] | Potency [7] | Potency [8]

CC(C)c1ccc(O)cc1
inactive: outcome [1] | Potency [2] | outcome [3] | Potency [4] | outcome [5] | Potency [6] | Potency [7] | Potency [8]

O=C(O)C(Br)(Br)Br
inactive: outcome [1] | Potency [2] | outcome [3] | Potency [4] | outcome [5] | Potency [6] | Potency [7] | Potency [8]

Clc1cc2c(cc1Cl)Oc1cc(Cl)c(Cl)cc1O2
inactive: activation [1] -0.214% [at 0.218 µM] | activity change, negative = cytotoxicity [2] -5.16% [at 0.349 µM] | caspase activation [3] 2.22% [at 0.349 µM] | activity change, negative = cytotoxicity [4] 8.13% [at 0.349 µM] | caspase-3/7 activation [5] 0.0442% [at 0.349 µM] | activity change, negative = cytotoxicity [6] -3.38% [at 0.349 µM] | activation [7] -4.83% [at 0.349 µM] | activity, negative = inhibition [8] -1.29% [at 0.435 µM]

CC(C)(N)Cc1ccccc1Cl
inactive: outcome [1] | Potency [2] | outcome [3] | Potency [4] | outcome [5] | Potency [6] | Potency [7] | Potency [8]

CC(Cc1ccccc1)NCCCCl (stereo not drawn)
inactive: outcome [1] | Potency [2] | outcome [3] | Potency [4] | outcome [5] | Potency [6] | Potency [7] | Potency [8]

O=C/C=C/c1ccco1
inactive: outcome [1] | Potency [2] | outcome [3] | Potency [4] | outcome [5] | Potency [6] | Potency [7] | Potency [8]

C=CCCC#N
inactive: outcome [1] | Potency [2] | outcome [3] | Potency [4] | outcome [5] | Potency [6] | Potency [7] | Potency [8]

c1ccc2c(c1)CCNC2
inactive: outcome [1] | Potency [2] | outcome [3] | Potency [4] | outcome [5] | Potency [6] | Potency [7] | Potency [8]

Cc1cc(OC(=O)N(C)C)nn1C(=O)N(C)C
inactive: outcome [1] | Potency [2] | outcome [3] | Potency [4] | outcome [5] | Potency [6] | Potency [7]
active: Potency [8] 7.1 µM

CCC1(c2ccccc2)CCC(=O)NC1=O (stereo not drawn)
inactive: outcome [1] | Potency [2] | outcome [3] | Potency [4] | outcome [5] | Potency [6] | Potency [7] | max activation [9] -0.631% | Potency [10] | Potency [8]

CCC(C(N)=O)N1CCCC1=O (stereo not drawn)
inactive: outcome [1] | Potency [2] | outcome [3] | Potency [4] | outcome [5] | Potency [6] | Potency [7] | max activation [9] 4.65% | Potency [10] | Potency [8]

CCN[C@@H](C)Cc1ccccc1
inactive: outcome [1] | Potency [2] | outcome [3] | Potency [4] | outcome [5] | Potency [6] | Potency [7] | Potency [8]

OP(O)c1ccccc1
inactive: outcome [1] | Potency [2] | outcome [3] | Potency [4] | outcome [5] | Potency [6] | Potency [7] | Potency [8]

O=C(O)C(Cl)Br (stereo not drawn)
inactive: outcome [1] | Potency [2] | outcome [3] | Potency [4] | outcome [5] | Potency [6] | Potency [7] | Potency [8]

CCN(CC)C1CCCCC1
inactive: outcome [1] | Potency [2] | outcome [3] | Potency [4] | outcome [5] | Potency [6] | Potency [7] | Potency [8]

CN1COCN(Cc2cnc(Cl)s2)/C1=N\[N+](=O)[O-]
inactive: outcome [1] | Potency [2] | outcome [3] | Potency [4] | outcome [5] | Potency [6] | Potency [7] | Potency [8]

CS(=O)(=O)Cl
inactive: outcome [1] | Potency [2] | outcome [3] | Potency [4] | outcome [5] | Potency [6] | Potency [7] | Potency [8]

CC[C@@H](CO)NC(=O)[C@@H]1C=C2c3cccc4[nH]cc(c34)C[C@H]2N(C)C1
inactive: outcome [1] | Potency [2] | outcome [3] | Potency [4] | outcome [5] | Potency [6] | Potency [7]
active: Potency [8] 17.4 µM

ClCCCCl
inactive: outcome [1] | Potency [2] | outcome [3] | Potency [4] | outcome [5] | Potency [6] | Potency [7] | Potency [8]

O=C(Cl)C(Cl)(Cl)Cl
inactive: outcome [1] | Potency [2] | outcome [3] | Potency [4] | outcome [5] | Potency [6] | Potency [8]
active: Potency [7] 43.5 µM

O=c1[nH]c2ccccc2n1C1CCNCC1
inactive: outcome [1] | Potency [2] | outcome [3] | Potency [4] | outcome [5] | Potency [6] | Potency [7] | Potency [8]

CCOc1cc(OP(=S)(OC)OC)nc(CC)n1
inactive: outcome [1] | Potency [2] | outcome [3] | Potency [4] | outcome [5] | Potency [6] | Potency [7] | Potency [8]

C=CCc1cc(OC)c2c(c1)OCO2
inactive: outcome [1] | Potency [2] | outcome [3] | Potency [4] | outcome [5] | Potency [6] | Potency [8]
active: Potency [7] 36 µM

C[C@H](N)C(=O)c1ccccc1
inactive: outcome [1] | Potency [2] | outcome [3] | Potency [4] | outcome [5] | Potency [6] | Potency [7] | Potency [8]

CS(=O)(=O)c1ccc(C(=O)C2C(=O)CCCC2=O)c(Cl)c1COCC(F)(F)F
active: Potency [8] 28.3 µM
inactive: outcome [1] | Potency [2] | outcome [3] | Potency [4] | outcome [5] | Potency [6] | Potency [7]

CCCOC(=O)Cc1ccc(OCC(=O)N(CC)CC)c(OC)c1
inactive: outcome [1] | Potency [2] | outcome [3] | Potency [4] | outcome [5] | Potency [6] | Potency [8]
active: Potency [7] 15 µM

C=C(Cl)CCl
inactive: outcome [1] | Potency [2] | outcome [3] | Potency [4] | outcome [5] | Potency [6] | Potency [7] | Potency [8]

O=CCCl
inactive: outcome [1] | Potency [2] | outcome [3] | Potency [4] | outcome [5] | Potency [6] | Potency [7] | Potency [8]

CON(C)C(=O)Nc1ccc(Br)cc1
active: Potency [7] 38.6 µM
inactive: outcome [1] | Potency [2] | outcome [3] | Potency [4] | outcome [5] | Potency [6] | Potency [8]

CCOC(=O)c1ncn2c1CN(C)C(=O)c1c(I)cccc1-2
inactive: outcome [1] | Potency [2] | outcome [3] | Potency [4] | outcome [5] | Potency [6] | Potency [7] | Potency [8]

Cc1cccc2sc3nncn3c12
active: Potency [7] 34.4 µM | Potency [8] 39.9 µM
inactive: outcome [1] | Potency [2] | outcome [3] | Potency [4] | outcome [5] | Potency [6]

O=C(O)CBr
inactive: outcome [1] | Potency [2] | outcome [3] | Potency [4] | outcome [5] | Potency [6] | Potency [7] | Potency [8]

O=C(CCl)NCO
inactive: outcome [1] | Potency [2] | outcome [3] | Potency [4] | outcome [5] | Potency [6] | Potency [7] | Potency [8]

CCCN1CCC[C@@H]2Cc3[nH]ncc3C[C@H]21
active: Potency [8] 27.5 µM
inactive: outcome [1] | Potency [2] | outcome [3] | Potency [4] | outcome [5] | Potency [6] | Potency [7]

COP(=O)(O)OC
inactive: outcome [1] | Potency [2] | outcome [3] | Potency [4] | outcome [5] | Potency [6] | Potency [7] | Potency [8]
